Among all 5,500 compounds or so, about 2,000 (36%) were called active. About 18% were inconclusive and are not listed. Rule as the data show it: active = normalized growth mostly below about 0.91 (no sharp cut-off); inconclusive = no clear call, values can overlap the other calls; inactive = mostly above about 0.92. The list shows a part of the results.
Assay: chemical genetic growth profiling, strain panel (AID 1159580);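 also: tested at 20 µM; growth read once vehicle control cultures reached saturation at 30 °C; 1 = growth at the plate median or of vehicle wells; lower values mean less growth of the strain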
Conditions: S. cerevisiae deletion strains, growth OD

Measured: normalized growth

O=C1c2ccccc2C(=O)C1c1ccc(Br)cc1
active: locus YHR030C, strain SLT2, stronger effect = lower value 0.851 | locus YHR079C, strain IRE1, stronger effect = lower value 0.816 | locus YJR066W, strain TOR1, stronger effect = lower value 0.823 | locus YLR113W, strain HOG1, stronger effect = lower value 0.717 | locus YNL183C, strain NPR1, stronger effect = lower value 0.818 | locus YOR231W, strain MKK1, stronger effect = lower value 0.853 | locus YPL256C, strain CLN2, stronger effect = lower value 0.712
inactive: locus YJL095W, strain BCK1, stronger effect = lower value 0.888
